# Results published in PubChem BioAssay (NCI).
# Values joined by “and” are separate entries in the source; they are usually repeats but may differ in a detail not shown here. Equal values may be shown once. Compounds without any hit were thinned out: in the full panel of roughly 83,000, 20% have a hit.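 A percent growth of 40 corresponds to 60% growth inhibition; 0 means no net growth; -100 means all cells died. Active threshold: below 10.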 Active and inactive are the calls of the source. Where a SMILES comes first, the peptide text is derived from it. The star is where a group is joined. Trt = c1ccc(C(c2ccccc2)(c2ccccc2)*)cc1; Cbz = O=C(OCc1ccccc1)*
# How the values were obtained:
# Experiment in all cases: NCI-60 one-dose screen, 48 h (100 = growth as untreated, 0 = no growth, -100 = all killed)
# [1] = test system: T-47D breast; conditions: 10 µM unless noted
# [2] = test system: BT-549 breast; conditions: 10 µM unless noted
# [3] = test system: MDA-MB-435 melanoma; conditions: 10 µM unless noted
# [4] = test system: SW-620 colon; conditions: 10 µM unless noted
# [5] = test system: MCF7 breast
# [6] = test system: HCT-116 colon; conditions: 10 µM unless noted
# [7] = test system: HCC-2998 colon; conditions: 10 µM unless noted
# [8] = test system: KM12 colon; conditions: 10 µM unless noted
SMILES,growth [1],growth [2],growth [3],growth [4],growth ([5]; 10 µM),growth [6],growth [7],growth [8],growth ([5]; 100 µM)
CC(=Nc1ccc(N(C)C)cc1)c1ccccc1,39.6% (inactive),58.3% (inactive),54.4% (inactive),42.6% (inactive),20.8% (inactive),50% (inactive),58.2% (inactive),,
O=C(Nc1ccccc1)Oc1c(Cl)c(Cl)c(Cl)c(Cl)c1Cl,102% (inactive) and 84.5% (inactive),98.7% (inactive) and 88.5% (inactive),109% (inactive) and 98.8% (inactive),101% (inactive) and 102% (inactive),98.1% (inactive) and 91.5% (inactive),105% (inactive) and 101% (inactive),112% (inactive) and 108% (inactive),100% (inactive) and 97.5% (inactive),
COC(=O)Nc1nc2ccc(C(=O)c3ccccc3)cc2[nH]1,36.8% (inactive) and 82.6% (inactive) and 77.2% (inactive),63.9% (inactive) and 63% (inactive) and 51.4% (inactive),-59.5% (active) and -46.6% (active) and -73% (active),24.2% (inactive) and 25% (inactive) and 19.4% (inactive),21.4% (inactive) and 18.4% (inactive) and 8.91% (active),19.9% (inactive) and 9.73% (active) and 13.3% (inactive),57.3% (inactive) and 2.48% (active) and 23.8% (inactive),,
Cc1ccc(NS(=O)(=O)c2ccc(C)cc2)cc1,94.1% (inactive) and 83.7% (inactive),117% (inactive) and 105% (inactive),108% (inactive) and 109% (inactive),104% (inactive) and 107% (inactive),88% (inactive) and 91.2% (inactive),102% (inactive) and 98.1% (inactive),97.7% (inactive) and 97.8% (inactive),,
Cn1c2c(c3ccccc31)CCN1C[C@@H]3CCCC[C@H]3C[C@@H]21,32.9% (inactive),22.5% (inactive),-53.4% (active),13.5% (inactive),13.9% (inactive),-10.1% (active),-4.34% (active),-32.3% (active),
C[n+]1c(/C=C/c2ccc([N+](=O)[O-])cc2)ccc2ccccc21,103% (inactive),107% (inactive),108% (inactive),97.6% (inactive),96.1% (inactive),102% (inactive),100% (inactive),,
O=[N+]([O-])c1ccc(N=Nc2ccc(O)cc2O)cc1,27.4% (inactive),64.5% (inactive),10.1% (inactive),47.8% (inactive),26% (inactive),17.5% (inactive),31.6% (inactive),64.3% (inactive),
COc1ccc(N=N/N=c2\sc3cc(OC)ccc3n2C)cc1,83.6% (inactive),95.5% (inactive),104% (inactive),102% (inactive),78.9% (inactive),95.8% (inactive),102% (inactive),95% (inactive),
Cc1ccnc(NC(c2ccccc2)c2ccc3cccnc3c2O)c1 (stereo not given),54.7% (inactive),57.1% (inactive),30.5% (inactive),48.9% (inactive),22.4% (inactive),31.8% (inactive),27.3% (inactive),32.8% (inactive),
COc1cc(/C=C(/C)C[N+](=O)[O-])ccc1O,56.7% (inactive),113% (inactive),105% (inactive),48.9% (inactive),16.5% (inactive),82.7% (inactive),102% (inactive),96.5% (inactive),
O=C(O)C1C2CC3C(OC(=O)C31)C2Br (stereo not given),98.7% (inactive) and 96% (inactive),99.4% (inactive) and 93.2% (inactive),109% (inactive) and 95.4% (inactive),94.7% (inactive) and 94.8% (inactive),88.7% (inactive) and 93.8% (inactive),94.1% (inactive) and 101% (inactive),88.8% (inactive) and 96.8% (inactive),108% (inactive) and 106% (inactive),
CC1OC2CC(=O)OC2C2=C1C(=O)c1c(O)cccc1C2=O (stereo not given),-30.1% (active),-98.5% (active),-68% (active),-76.4% (active),-45.2% (active),-97.8% (active),-97.4% (active),24.7% (inactive),
CCN1/C(=C\c2cc[n+](CC)c3ccccc23)C=Cc2ccccc21,2.9% (active),10.8% (inactive),-30.7% (active),8.76% (active),8.12% (active),11.9% (inactive),23% (inactive),1.57% (active),
O=C1c2ccccc2C(=O)c2sc(Nc3ccc(Cl)cc3)nc21,29.2% (inactive),75.9% (inactive),-87.5% (active),-40% (active),-60.3% (active),-36.6% (active),57.6% (inactive),60.1% (inactive),
Cc1ccc2c(ccc3c[n+]4c5ccccc5ccc4n32)c1,-24.7% (active),-2.45% (active),-27.5% (active),7.65% (active),0.326% (active),7.17% (active),-34.9% (active),-8.63% (active),
NC(N)=N/N=C/c1ccc([N+](=O)[O-])o1,96.7% (inactive),94.5% (inactive),115% (inactive),105% (inactive),72.4% (inactive),89% (inactive),88% (inactive),82.3% (inactive),
COc1ccc2nc3cc(Cl)ccc3c(NCCNc3c4ccc(Cl)cc4nc4ccc(OC)cc34)c2c1,-64.4% (active),-76.6% (active),-78.9% (active),-50.4% (active),-70% (active),-83.3% (active),-82.2% (active),-71.8% (active),
O=C(/C=C/c1cccc(Cl)c1)c1ccccc1,96.8% (inactive) and 88.3% (inactive),98.4% (inactive) and 85.2% (inactive),88.1% (inactive) and 59.8% (inactive),52.8% (inactive) and 39.4% (inactive),31.4% (inactive) and 15.7% (inactive),12.3% (inactive) and -17.1% (active),92.5% (inactive),63.2% (inactive) and 30.8% (inactive),
N#CSCc1c(Cl)cccc1Cl,79.9% (inactive),88.4% (inactive),29.6% (inactive),34.7% (inactive),33.3% (inactive),4.1% (active),70% (inactive),48.1% (inactive),
O=C1c2cccnc2-c2nccc3c2c1nc1cc(Br)ccc13,-34.3% (active) and -63.8% (active),-73.9% (active) and -67.8% (active),-68.4% (active) and -94.5% (active),-63.4% (active) and -74.8% (active),-41.9% (active) and -57.8% (active),-81.5% (active) and -68.7% (active),-100% (active) and -82.7% (active),-96.7% (active) and -76.7% (active),
CCC(c1cccc(O)c1)C(CC)c1cccc(O)c1 (stereo not given),53.8% (inactive),66% (inactive),-15.9% (active),42% (inactive),16.8% (inactive),34.4% (inactive),67% (inactive),36.7% (inactive),
CCCCCCCCCCCCCCCCOP(=O)([O-])OCC[N+](C)(C)C,73% (inactive),45% (inactive),68.3% (inactive),50.9% (inactive),68.5% (inactive),24.6% (inactive),17.7% (inactive),-90.4% (active),
COC(=O)C(CSC(c1ccccc1)(c1ccccc1)c1ccccc1)NC(=O)C(CC(N)=O)NC(=O)OCc1ccccc1 (stereo not drawn) (Cbz-Asn-Cys(Trt)-OMe; configuration not given here),-0.975% (active),50.6% (inactive),-37.3% (active),62.6% (inactive),32.3% (inactive),12.7% (inactive),-18.7% (active),33% (inactive),
O=C(Nc1cccc(Br)c1)Oc1ccc(Cl)c2cccnc12,12.1% [100 µM] (inactive),4.77% [100 µM] (active),30.2% [100 µM] (inactive),26.1% [100 µM] (inactive),,2.06% [100 µM] (active),44.9% [100 µM] (inactive),30.5% [100 µM] (inactive),-30.3% (active)
NC1=CC(=O)c2ccccc2C1=O,98% (inactive),92.1% (inactive),8.66% (active),107% (inactive),54.5% (inactive),80.8% (inactive),90.4% (inactive),79.3% (inactive),
NC(=S)N/N=C\c1nccc2c(C(F)(F)C(F)(F)C(F)(F)F)cccc12,4.05% (active),41.4% (inactive),23.4% (inactive),28.6% (inactive),11.5% (inactive),17.4% (inactive),13.3% (inactive),14.2% (inactive),
Cc1ccc2nc(-[n+]3cc4ccccc4cc3C)ccc2c1,15.3% (inactive),0.0135% (active),27.8% (inactive),55.8% (inactive),20.3% (inactive),25.8% (inactive),42.1% (inactive),31.5% (inactive),
CCN(CC)CC(C)(C)C(=O)/C=C/c1ccc(Cl)c(Cl)c1,-11.3% (active),16.4% (inactive),1.76% (active),-39.5% (active),-13.8% (active),-60.6% (active),-65.2% (active),-4.49% (active),
